This is an account of results in PubChem BioAssay AID1220 (Sanford-Burnham Center for Chemical Genomics, 2008).

The structures appear in SMILES notation. The campaign covered roughly 190,000 compounds. About 1,300 (0.68%) were called active. Cut-off read from the data, not from the text of the source: active = inhibition above about 50%; inactive = the rest. The entries come from a sample that favours actives as a whole.

For the experiment, the target named is Mannose-6-phosphate isomerase (Homo sapiens) (UniProt P34949). Put plainly: human PMI inhibitors, high substrate, primary screen, biochemical, fluorescence intensity, high mannose 6-phosphate (AID 1220). The following applies: recombinant PMI enzyme, coupled fluorescence intensity; at 20 µM; active compounds read high.
Mannose-6-phosphate isomerase (Homo sapiens), sequence (P34949 whole entry, looked up): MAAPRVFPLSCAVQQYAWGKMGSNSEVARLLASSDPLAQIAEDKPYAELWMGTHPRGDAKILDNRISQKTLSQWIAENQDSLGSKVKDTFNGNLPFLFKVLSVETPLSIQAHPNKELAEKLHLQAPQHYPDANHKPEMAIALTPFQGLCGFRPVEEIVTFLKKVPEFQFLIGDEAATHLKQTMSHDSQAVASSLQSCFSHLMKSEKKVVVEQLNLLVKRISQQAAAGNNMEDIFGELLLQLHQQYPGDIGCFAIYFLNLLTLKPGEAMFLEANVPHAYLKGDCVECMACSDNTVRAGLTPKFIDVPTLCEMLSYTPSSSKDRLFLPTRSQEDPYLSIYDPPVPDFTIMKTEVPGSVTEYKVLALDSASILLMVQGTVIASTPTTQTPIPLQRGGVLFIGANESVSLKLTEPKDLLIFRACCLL
Take `O=C(c1ccco1)c1coc2c1cc(O)c1ccccc12`: the inhibition is 51.1% (active). On to `Cc1ccc(-c2nc(SCC(=O)Nc3cc(S(=O)(=O)N4CCCCC4)ccc3Cl)n[nH]2)cc1`, for which the inhibition is 10.9% (inactive). `C/C=C/CSc1nc2c(c(=O)[nH]c(=O)n2C)n1Cc1ccc(C)cc1`: the inhibition was 14% (inactive). As for `O=C(c1ccccc1[N+](=O)[O-])N1CCCN(C(=O)c2ccccc2[N+](=O)[O-])CC1`, the inhibition was -6.8% (inactive).

As for `CN1CC=C2C(C#N)=C(N)C(C#N)(C#N)[C@H](c3ccoc3)[C@H]2C1`, the inhibition is 15.1% (inactive). The same measure for `Cc1ccc(Sc2nc3c(c(=O)[nH]c(=O)n3C)n2CCc2ccccc2)cc1`: 18.4% (inactive); for `CCOC(=O)C1=C(C)NC(C)=C(C(=O)OCC)C1C(=O)OCC(=O)c1ccc2c(c1)OCCO2`: 14.5% (inactive); for `O=c1cc(N2CCOCC2)c2ccccc2o1`: 4.1% (inactive). The same measure for `Cc1ccc(OCC(=O)N/N=C\c2cn(Cc3ccccc3)c3ccccc23)cc1C`: 2.4% (inactive). Under `CCC(=Nc1ccc(N)cc1)C1=C(O)C(C(=O)OC)C(C)(C)CC1=O` (centres undefined) stands 53.8% (active); under `O=C(COc1ccccc1)N(Cc1cc2ccccc2[nH]c1=O)CC1CCCO1` (centres undefined), 0.7% (inactive). Turning to `Cc1nn(-c2ccccc2)c2c1C1(C(=O)N(C)c3ccccc31)C(C#N)=C(N)O2` (centres undefined), the inhibition is 21.9% (inactive). Turning to `COc1cc(/C(C)=N/Nc2ccc(C(=O)O)cc2)cc(OC)c1OC`, the inhibition is -109% (inactive). Turning to `CCC(=O)N(C)/C=C1\Sc2ccccc2C1=O`, the inhibition is 5.7% (inactive). Under `Oc1c(Cl)cc(Cl)cc1C=Nc1ccc(Br)cc1` stands 17.7% (inactive); under `Cc1c(N=Cc2ccc(O)c(Br)c2)cccc1[N+](=O)[O-]`, 12.1% (inactive); under `COc1cc(C=Nc2cccc(C)c2)c(O)c([N+](=O)[O-])c1`, 34% (inactive). Turning to `Cc1ccc(CNC(=O)c2cc3c(-c4ccc(Cl)cc4)nn(C)c3s2)o1`, the inhibition was 12.8% (inactive). Under `COc1ccc(NC(=O)CCCN2C(=O)/C(=C\c3ccco3)SC2=S)cc1` stands 13.4% (inactive); under `COc1cc(C=C(c2nc3ccccc3s2)c2nc3ccccc3s2)cc(OC)c1O`, 54.4% (active). Under `N#C/C(=C\c1ccc(N2CCOCC2)cc1)c1ccccc1` stands 2.5% (inactive). Take `CCN1C(c2ccccc2)=C(c2ccccc2)S/C1=C/C=C1\SC(=S)N(C)C1=O`: the inhibition was 54.4% (active). Under `O=c1c(Cc2ccc(Cl)cc2Cl)c(O)ccn1CCCN1CCOCC1` stands -5.3% (inactive). The same measure for `COc1cc(C(=O)O/N=C(\N)c2ccc([N+](=O)[O-])cc2)cc(OC)c1OC`: 5.3% (inactive); for `Cc1ccc2ncccc2c1N`: 63.7% (active); for `Cc1ccc(N2C(N)=C(C#N)C(c3cccs3)C3=C2CC(C)(C)CC3=O)cc1` (centres undefined): 8.2% (inactive). Turning to `Cc1cc(=O)[nH]c2c(N=Nc3ccc(O)cc3)c(N)nn12`, the inhibition was 45.7% (inactive). The same measure for `O=C(N/N=C/c1cc2c3c(c1O)CCCN3CCC2)c1ccccc1O`: 50.2% (active).

On to `Cc1cnc(CN2CCc3c([nH]c4ccccc34)C2CC(C)C)[nH]1` (centres undefined), for which the inhibition was 11.2% (inactive). Turning to `CCn1c2ccccc2c2nc3cc(C(=O)O)ccc3nc21`, the inhibition is 33.7% (inactive). The same measure for `CCn1c(SCC(=O)NCc2ccccc2)nc2c(c1=O)SC(C)C2` (centres undefined): 2.5% (inactive); for `COc1ccc(N2CCC(CNC(=S)Nc3cccc(C)c3)C2)cc1` (centres undefined): 50.4% (active). As to `O=C(C/C=N/OCc1ccc(F)cc1Cl)c1cnc(-c2ccccc2)s1`, the inhibition is -2.1% (inactive). With `COc1ccc2nc(N)sc2c1`, the inhibition is -1.6% (inactive).

With `O=C1CCCC(O)=C1C1C2=C(CCCC2=O)Oc2ccccc21` (centres undefined), the inhibition is 6.5% (inactive). For the compound `CN(C)S(=O)(=O)c1cccc2c1C(=O)c1ccccc1C2=O`, the inhibition was 21% (inactive). In the case of `O=c1/c(=C/c2ccc(CNS(=O)(=O)c3ccccc3)o2)sc2n1CCN=2`, the inhibition is 13.7% (inactive). Take `CCN(CC(=O)NCc1cccs1)C(=O)CCc1c[nH]c2ccccc12`: the inhibition is 8.8% (inactive). Under `CCSc1nnc(NC(=O)CCc2ccc(OC)cc2)s1` stands 8.9% (inactive); under `O=C(N=Nc1c(O)[nH]c2ccccc12)c1cc(NS(=O)(=O)c2cccs2)cc(NS(=O)(=O)c2cccs2)c1`, -0.7% (inactive).

As to `Cc1ccc2cc(CN(Cc3ccccc3)Cc3nnnn3C3CCCC3)c(=O)[nH]c2c1`, the inhibition was 5.3% (inactive). As for `COc1cc(/C=N/NC(=O)CC2(C)OCCCO2)ccc1OCc1ccc(Cl)cc1Cl`, the inhibition is 51.1% (active). In the case of `Oc1c(Br)cc(Cl)cc1C=Nc1ccc(N2CCOCC2)cc1`, the inhibition is 51.8% (active). The same measure for `CCN=c1scc(-c2ccco2)n1/N=C/c1ccc(OC)c(O)c1`: -17.3% (inactive); for `S=C(Nc1ccc2nccnc2c1)N1CCCC1`: 35.6% (inactive). For `O=C(c1cccc(Br)c1)N1CCN(S(=O)(=O)N2CCOCC2)CC1`, the inhibition is -0.4% (inactive). Regarding `CN(C)/C=C/C(=O)c1cc(N2CCOCC2)ccc1[N+](=O)[O-]`, the inhibition was 55.9% (active). On to `O=C1CNC(=O)/C1=C\c1ccc(O)cc1`, for which the inhibition is -3.7% (inactive). Under `CCOC(=O)Cc1csc(NC(=O)CSc2nnc(-n3nc(C)cc3C)c3ccccc23)n1` stands 6.3% (inactive). Under `COc1cc(OC)nc(Oc2ccccc2C(=O)Oc2cccc(C)c2)n1` stands 7% (inactive); under `COCCNC(=O)C1=NOC(Cn2cc(C#N)c(=O)n(C)c2=O)C1` (centres undefined), 5.3% (inactive); under `Cc1cc(C)n(-c2cc(N3CCOCC3)nc(-c3ccccc3)n2)n1`, 8.9% (inactive).

Regarding `CC(c1ccccc1)n1cc(C(=O)NCCN2CCOCC2)nn1` (centres undefined), the inhibition is -7.2% (inactive). Under `COc1ccc(/C(C)=N\NS(=O)(=O)c2ccccc2)cc1OC` stands 4.4% (inactive); under `COc1cccc(N=Cc2ccc(O)cc2O)c1`, 52.5% (active); under `O=C1NC(c2ccc(-c3ccccc3[N+](=O)[O-])o2)C(C(=O)c2ccccc2)C(O)(C(F)(F)F)N1` (centres undefined), 50.5% (active). The same measure for `O=[N+]([O-])c1ccc(Oc2ccc(F)cc2)c2ccncc12`: 17.6% (inactive). The same measure for `CN(Cc1cccnc1)C(=O)CC1C(=O)NCCN1Cc1ccc(-c2ccccc2)cc1` (centres undefined): 8.9% (inactive). As for `CC(C)(C)c1ccc(NC(=O)COC(=O)CCN2C(=O)c3cccc([N+](=O)[O-])c3C2=O)cc1`, the inhibition is 3.2% (inactive).

Regarding `Cc1c(/C=N\NC(=O)c2csc3ccccc23)cnn1C`, the inhibition is 2.4% (inactive). For the compound `CCOC(=O)c1c(-c2ccccc2)csc1NC(=S)NC`, the inhibition is 14.4% (inactive).

Take `CCN1CCc2c(C#N)c(N3CCOCC3)nc(NCCO)c2C1`: the inhibition was 57.2% (active). The same measure for `NC(=O)CSc1cn(Cc2ccc(F)cc2)c2ccccc12`: 12.6% (inactive); for `Cc1csc(NC(=O)C2C3C=CC(O3)C2C(=O)O)n1` (centres undefined): 5% (inactive).

In general, inhibition refers to the relative decrease from the control value, in per cent.
